Results filed as inconclusive are left out. Activity calls are given as the source filed them. Calls come from the whole dose curve; as a rule, active = well fitted inhibition curve with a large enough effect; inconclusive = small, poorly fitted or top-dose-only effect; inactive = flat fitted curve, though single readings scatter.
Experiments:
Assay in all cases: qHTS profiling for inhibitors of Plasmodium falciparum proliferation (AID 504749); note: nearly all actives have a fitted effect of over 60% in size
Settings in all cases: P. falciparum in erythrocytes, SYBR Green DNA, 72 h; series mostly up to 28.7 µM
CP315 = test system: CP315
How it was run: (§1)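 SYBR Green fluorescence of parasite DNA, read after lysis and overnight dark incubation, measured growth over 72 h in erythrocyte culture at 0.3% parasitemia and 2.5% hematocrit. Data normalised to DMSO and 0.29 uM artemisinin, with plate-drift correction.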

CP325 = test system: CP325
How it was run: as §1

CP329 = test system: CP329
How it was run: as §1

DFO2036 = test system: DFO2036
How it was run: as §1

DIV30 = test system: DIV30
How it was run: as §1

Dd2 = test system: Dd2
How it was run: as §1

ECU = test system: ECU
How it was run: as §1

DIV14 = test system: DIV14
How it was run: as §1

DIV17 = test system: DIV17
How it was run: as §1

CP335 = test system: CP335
How it was run: as §1

Measured: Potency
Potency is the fitted concentration of half-maximal effect.

CN1CCN(C2=Nc3cc(F)ccc3Cc3ccccc32)CC1
active: Dd2 14.1 µM
not listed: DIV14 | DIV17 | CP335
inactive: all other assays above

O=C(CCN1CCN2CCCC2C1)N1c2ccccc2Sc2ccc(Cl)cc21 (stereo not given)
inactive: CP315 | CP325 | CP329 | DFO2036
active: DIV14 4.26 µM | DIV17 5.36 µM | Dd2 6.31 µM | ECU 14.1 µM

COc1ccc(C(Cl)=C(c2ccc(OC)cc2)c2ccc(OC)cc2)cc1
active: DFO2036 17.8 µM | ECU 2.24 µM
inactive: CP315 | CP325 | CP329 | DIV17 | DIV30

CCOc1ccc(NC(C)=O)cc1
not listed: CP335
inactive: all other assays above

NC(=O)C1(N2CCCCC2)CCN(CCCC(=O)c2ccc(F)cc2)CC1
inactive: CP315 | CP325 | CP329 | DFO2036 | DIV30 | ECU

NCc1ccccc1Sc1ccccc1CO
inactive: CP315 | CP325 | CP329 | DFO2036 | ECU
active: DIV14 13.5 µM | Dd2 10 µM

N/C(=N\N=C\c1ccc(Cl)cc1)N/N=C/c1ccc(Cl)cc1
active: DFO2036 3.16 µM
not listed: Dd2 | ECU | CP335
inactive: all other assays above

CC(C)=CCOc1ccc(/C=C/C(=O)c2ccc(OCC=C(C)C)cc2OCC(=O)O)cc1
inactive: CP315 | CP325 | CP329 | DFO2036 | Dd2 | ECU

CO[C@]12C[C@@H](COC(=O)c3cncc(Br)c3)CN(C)[C@@H]1Cc1cn(C)c3cccc2c13
inactive: CP315 | CP325 | CP329 | ECU

CC(C)(Cc1c[nH]c2ccccc12)NCC(O)COc1ccccc1C#N (stereo not given)
inactive: CP315 | CP325
active: DIV14 8.49 µM | DIV17 9.53 µM | Dd2 12.6 µM

CCCCCCCCNC(C)C(O)c1ccc(SC(C)C)cc1 (stereo not given)
active: CP315 3.01 µM | CP325 3.01 µM | CP329 3.01 µM | CP335 0.601 µM | DIV14 0.675 µM | DIV17 0.757 µM | DIV30 0.675 µM | Dd2 0.447 µM | ECU 0.355 µM

Cc1cc(CC(=O)O)c(C)n1-c1ccc(Cl)cc1
active: DIV17 16.9 µM
inactive: CP315 | CP325 | CP329 | DFO2036

CN1CCC[C@@H]1CCO[C@](C)(c1ccccc1)c1ccc(Cl)cc1
active: DIV17 6.75 µM
inactive: CP315 | CP325 | DFO2036 | DIV30 | ECU

Cc1cc2c(OCC(CNC(C)(C)C)OC(=O)c3ccccc3)cccc2[nH]1 (stereo not given)
inactive: CP315 | CP325 | CP329 | DIV30 | ECU
active: Dd2 3.98 µM

CCCCCCCCCCCCOCCOCCOCCOCCOCCOCCOCCOCCOCCO
active: Dd2 12.6 µM
inactive: CP315 | CP325 | CP329 | DFO2036 | DIV30

Cc1ccc(-c2ncc(Cl)cc2-c2ccc(S(C)(=O)=O)cc2)cn1
inactive: CP315 | CP325 | CP329
active: DIV17 15.1 µM

CC1CCc2c(N3CCC(O)CC3)c(F)cc3c(=O)c(C(=O)O)cn1c23 (stereo not given)
not listed: DFO2036 | DIV14 | CP335
inactive: all other assays above

CCOCCn1c(N2CCCN(C)CC2)nc2ccccc21
active: DIV14 7.57 µM | DIV17 7.57 µM
inactive: CP315 | CP325 | CP329 | ECU

C#C[C@]1(OC(C)=O)CC[C@H]2[C@@H]3CCC4=C/C(=N/O)CC[C@@H]4[C@H]3CC[C@@]21CC
not listed: DIV14 | DIV17 | CP335
inactive: all other assays above

COc1ccc(C(=O)c2ccccc2)c(O)c1
inactive: CP315 | CP325 | CP329 | DFO2036

O=C(NC1CCN(CCc2c[nH]c3ccccc23)CC1)c1ccccc1
inactive: CP315 | CP325 | CP329 | DFO2036 | ECU

CN1CCN(c2cc3c(cc2F)c(=O)c(C(=O)O)cn3-c2ccc(F)cc2)CC1
not listed: DFO2036 | Dd2 | CP335
inactive: all other assays above

CCC(C(=O)OCCOCCN(CC)CC)c1ccccc1 (stereo not given)
inactive: CP315 | CP325 | CP329 | DFO2036 | DIV30 | ECU

C=CCN1CCc2nc(N)sc2CC1
not listed: CP335
inactive: all other assays above

COc1cc(O)c(C(=O)c2ccccc2)cc1S(=O)(=O)O
inactive: CP315 | CP325 | CP329 | DFO2036 | DIV30 | Dd2

CN1CCN(C2=Nc3ccccc3Sc3ccc(Cl)cc32)CC1
inactive: CP315 | CP325 | CP329 | DFO2036 | ECU

O=C1C(=O)c2ccccc2C(O)=C1C1CCC(c2ccc(Cl)cc2)CC1 (stereo not given)
active: CP315 0.0057 µM | CP325 0.0064 µM | CP335 0.0032 µM | DFO2036 0.0032 µM | DIV14 0.0064 µM | DIV17 0.0091 µM | DIV30 0.0051 µM | Dd2 0.0035 µM | ECU 0.0032 µM

CC[N+](C)(CC)CCOC(=O)C(O)(c1ccccc1)C1CCCCC1 (stereo not given)
inactive: CP315 | CP325 | CP329 | DIV14 | DIV30 | ECU

O=C(c1ccc(F)cc1)C1CCN(CCn2c(=S)[nH]c3ccccc3c2=O)CC1
active: CP315 15.1 µM | CP325 7.57 µM | CP329 6.75 µM | DFO2036 5.62 µM | DIV17 13.5 µM | DIV30 12 µM | Dd2 11.2 µM | ECU 4.47 µM

CN(Cc1ccc(C(C)(C)C)cc1)Cc1cccc2ccccc12
not listed: Dd2 | DIV14 | CP335
inactive: all other assays above

O=[N+]([O-])c1cccc(S(=O)(=O)NCCNS(=O)(=O)c2cccc([N+](=O)[O-])c2)c1
inactive: CP315 | CP325 | CP329 | DFO2036 | DIV30 | Dd2

NC(N)=NCc1cccc(I)c1
not listed: CP335
inactive: all other assays above

CCCc1ncc(C[n+]2ccccc2C)c(N)n1
not listed: CP335
inactive: all other assays above

CN1CCN(CCC(=O)N2c3ccccc3Sc3ccc(C(F)(F)F)cc32)CC1
active: DIV14 8.49 µM | DIV17 8.49 µM
inactive: CP315 | CP325 | CP329 | DFO2036

c1ccc(CC2=NCCN2)cc1
not listed: CP335
inactive: all other assays above

CC(C)(C)CC(C)(C)c1ccc(O)c(-n2nc3ccccc3n2)c1
inactive: CP315 | CP325 | CP329 | DIV30
active: DIV14 13.5 µM | DIV17 13.5 µM | Dd2 12.6 µM

Reference: PubChem BioAssay (NCATS)
